# Target: CPEB3
# Assay: pooled miR-30 sensor sort-seq; sequence = guide strand
# Settings: shRNA
# Also: reference of the scale not given here.
row,Sequence,sensor-assay potency score (higher = more potent)
1,TTTAATTGATATCCTAGCCTGA,0.351
2,TTTATTGCATGCAGCAACCTGA,-0.657
3,TTTTGCTACATCTGCCACCTAC,-0.378
4,TTCCATCTGCATCTTGTCCGGG,0.148
5,TTTGAAAACAAACTATAGCTTG,-0.549
6,TTGAAAACAAACTATAGCTTGA,0.15
7,TAGTCTTGCAATCATTGTGTGT,-0.635
8,TATAACATTAACAACTTGGGGG,0.19
9,TAGAGTAGCGTTCTACTCGTTC,-0.216
10,TTGCAGGTCAGAACACCTCTGT,0.0399
11,TAATATAACATTAACAACTTGG,0.134
12,TTGAAGAATATCCTACACCTAG,-0.344

# Target: CPNE5
# Assay: as above
# Settings: shRNA
row,Sequence,sensor-assay potency score (higher = more potent)
1,TAGATCAAAACGGAGGTTCTGC,-0.116
2,TTGTCGATGACTTCGGTGCGCC,-0.869
3,TTCTTGTCCAGCTTGTTGGCAC,-0.22
4,TTCTTCATGACCTCGGTCTTGT,0.503

# From the OligoGym collection
